Values joined by “and” are separate entries in the source; they are usually repeats but may differ in a detail not shown here. Equal entries are not always repeated. Results filed as inconclusive are left out. Entries that show only a call come without a potency. More than one record can exist for a structure, and the calls need not agree. Active and inactive are the calls of the source. Calls come from the whole dose curve; as a rule, active = well fitted activation curve with a large enough effect in the repeat runs; inconclusive = weak or mixed curves, or effect the other way; inactive = no such curve, though single readings can be large or run the other way.
Potency is the fitted concentration of half-maximal effect.

This test can be described thus: qHTS assay to identify small molecule agonists of the retinoic acid receptor (RAR) signaling pathway (AID 1159553). The following applies: C3RL4 RARE luciferase reporter, agonist, 6 h; activation: at 73.3 µM (top of the series) unless noted. An excerpt:
National Center for Advancing Translational Sciences [NCATS] NIH Chemical Genomics Center [NCGC] U.S. Environmental Protection Agency [EPA] National Institutes of Environmental Health Sciences [NIEHS] National Toxicology Program [NTP] Assay overview: All-trans Retinoic acid (atRA) is the potent natural metabolite of retinol and plays an important role in normal embryonic development and maintenance of cellular phenotype in adult animals. atRA is the activating ligand for the retinoic acid receptors (RARs) which form heterodimers with retinoid X receptors (RXRs) on the retinoic acid response element (RARE). Through activation of the RAR/RXRs nuclear receptors, atRA regulates the transcription of a large number of protein-coding genes and regulatory RNAs. Intracellular levels of atRA are controlled by the retinol signaling pathway (RSP) that regulates the biosynthesis and catabolism of atRA to maintain physiological levels. Chemicals that interfere with the RSP can cause abnormal intracellular levels of atRA and therefore are potential developmental toxicants. To assess compounds for the potential adverse effect on embryonic development through interfering with retinol signaling, a cell-based RARE luciferase reporter gene assay was used. C3RL4 cell line (OARSA/CFSAN/FDA, Laurel, MD) was used to screen Tox21 10K compound library for identifying activators of the RSP.
Assay Protocol Summary: C3RL4 cells were seeded at 1,000/well in 5 uL of assay medium into white solid 1,536-well tissue culture plates (Greiner Bio-One North America Inc. Monroe, NC) using a Multidrop Combi (Thermo Scientific, Waltham, MA) dispenser. After incubation at 37 C and 5% CO2 for an overnight, 23 nL of compounds dissolved in DMSO, positive control or DMSO only were transferred by a Pintool station (Kalypsys, San Diego, CA). After 6 hr incubation at 37 C and 5% CO2, 5 uL of Amplite Luciferase reagent (AAT Bioquest Inc. Sunnyvale, CA) was added to each assay plate using a Flying Reagent Dispenser (FRD) (Aurora Discovery, San Diego, CA). Luminescence was quantified on a ViewLux plate reader (PerkinElmer, Waltham, MA) after 30 min incubation at room temperature.
In the case of `C=C1C[C@H]2[C@@H]3C=C(C)C4=CC(=O)CC[C@]4(C)[C@H]3CC[C@]2(C)[C@@]1(OC(C)=O)C(C)=O`, the Potency result was “inactive”.
In the case of `c1ccc2c(c1)[nH]c1ccccc12` it was “inactive”.
The result for `Cc1ccc(S(=O)(=O)O)cc1C` reads “inactive”; that for `Cc1cccc(Nc2ccccc2C(=O)O)c1C`, “inactive”.
Consider `CC1(C)NC(=O)N(c2ccc([N+](=O)[O-])c(C(F)(F)F)c2)C1=O`, for which the Potency result was “inactive”.
As for `CC(=O)[C@@]1(O)CC[C@H]2[C@@H]3C[C@H](C)C4=CC(=O)C=C[C@]4(C)[C@@]3(F)[C@@H](O)C[C@@]21C`, the Potency entry was “inactive”.
On to `Nc1ccc2c(c1)C(=O)c1ccccc1C2=O`, for which the Potency is 338 nM (active) and 273 nM (active).
Turning to `CCCOCCO`, the Potency result is “inactive”.
Turning to `COc1ccc(C(=O)c2ccccc2O)c(O)c1`, the Potency entry is “inactive”.
The result for `Brc1nc2ccccc2s1` reads “inactive”.
Take `CC(=O)O[C@]1(C(C)=O)CC[C@H]2[C@@H]3C=C(Cl)C4=CC(=O)CC[C@]4(C)[C@H]3CC[C@@]21C`: the Potency result is “inactive”.
Turning to `c1ccc2c(c1)ccc1cc3c(ccc4ccccc43)cc12`, the Potency was 152 nM (active) and 215 nM (active).
Consider `CCCCCCCC/C=C\CCCCCCCC(=O)O`, for which the Potency entry is “inactive”.
In the case of `NCCS(=O)(=O)O` it was 28.4 µM (active) and inactive.
For the compound `CN(C)/N=N/c1nc[nH]c1C(N)=O`, the Potency entry is “inactive”.
In the case of `CCOC(=O)C(C)Oc1ccc(Oc2cnc3cc(Cl)ccc3n2)cc1` (stereo not given) it was “inactive”.
In the case of `CNC[C@H](O)c1ccc(O)c(O)c1`, the Potency result is “inactive”.
As for `O=C(O)c1ccc(O)cc1`, the Potency result was “inactive”.
In the case of `Cc1ccc2c(c1)C(=O)OC2=O`, the Potency result was “inactive”.
In the case of `CC(C)[N+](C)(CCOC(=O)C1c2ccccc2Oc2ccccc21)C(C)C` it was “inactive”.
As for `Cc1ccc(C)c(O)c1`, the Potency result is “inactive”.
The result for `[O-]/[N+](=N\O)c1ccccc1` reads 48.6 µM (active); that for `CC(C)(C)c1cccc(C(C)(C)C)c1O`, “inactive”; that for `O=C(O)CCCC(=O)O`, “inactive”.
Turning to `CC1(C)O[C@@H]2C[C@H]3[C@@H]4C[C@H](F)C5=CC(=O)C=C[C@]5(C)[C@@]4(F)[C@@H](O)C[C@]3(C)[C@]2(C(=O)CO)O1`, the Potency entry was “inactive”.
As for `C/C=C/C(=O)N(CC)c1ccccc1C`, the Potency result was “inactive”.
For the compound `Nc1cc(Cl)c(N)c(Cl)c1`, the Potency entry was “inactive”.
Regarding `FC(F)(F)C(Cl)Br` (stereo not given), the Potency entry was “inactive”.
The result for `CCCCCCOCCOCCO` reads “inactive”; that for `O=C1OC2(c3ccccc31)c1cc(I)c(O)c(I)c1Oc1c2cc(I)c(O)c1I`, “inactive”; that for `C=CC(C)(O)CCC=C(C)C` (stereo not given), “inactive”.
For `CN1CCOCC1`, the Potency result was “inactive”.
Regarding `ClC/C=C/CCl`, the Potency result is “inactive”.
As for `C=CCOC(=O)C(=C)C`, the Potency entry was “inactive”.
In the case of `Cc1ccc(N)c([N+](=O)[O-])c1`, the Potency entry was “inactive”.
With `CCCCCC1C(=O)CCC1CC(=O)OC` (stereo not given), the Potency result was “inactive”.
As to `C=CCCCCCCCCCC`, the Potency result was “inactive”.
The result for `C1CN(SSN2CCOCC2)CCO1` reads “inactive”; that for `C=CC(=O)OCCCC`, “inactive”.
The result for `CC(=O)OC(C)C` reads “inactive”.
